Records with an inconclusive call do not appear. A call without a number means that no potency is given here. Calls of active or inactive are those of the source. The call rests on the fitted dose curve; in most records, active means well fitted cell-killing curve with a large enough effect; inconclusive means small, poorly fitted or top-dose-only effect; inactive means flat fitted curve, though single readings scatter.
Potency means the concentration at half of the fitted maximal effect.

This assay in a line: qHTS of pediatric cancer cell lines to identify multiple opportunities for drug repurposing: Primary screen for BT-12 cells (AID 1347101). Further: nearly all actives have a fitted effect of over 25% in size. To be noted: BT-12 viability, CellTiter-Glo luminescence, 48 h; series mostly up to 57.3 µM. An excerpt:
Drug repurposing or repositioning has been offered as a strategy for drug development in oncology programs. This approach has special potential for childhood cancers and other rare or orphan diseases, where the expected return on new drug development has been a disincentive to pharmaceuticals.
In this project we exploit the poly-pharmacology of drugs to discover new indications via phenotypic screening of a panel of 19 well-characterized cell lines derived from solid tumors seen in children and adolescents. The goal is to identify approved drugs with previously unrecognized anticancer properties that has the potential to reveal new mechanisms and biological processes involved in carcinogenesis or drug resistance. We employed a titration-based paradigm (quantitative high-throughput screening or qHTS), where all compounds were tested at multiple concentrations for their effect on cell viability. Concentration-response curves (CRCs) were derived directly from the primary screen, and both potency and efficacy values were used to identify compounds with robust bioactivity profiles. We screened the NIH Chemical Genomics Center (NCGC) Pharmaceutical Collection (NPC) and Mechanism Interrogation Plate (MIPE) small molecule collections of approved and investigational compounds against these cell lines; and measured metabolically active cells after 48 hours of compound treatment as a proxy for cell viability.
Assay Submitter: Nathalia J. Martinez, National Center for Advancing Translational Sciences, National Institutes of Health, Rockville, MD, USA; email: natalia.martinez@nih.gov
[1] Shen, M et al. Quantitative high-throughput phenotypic screening of pediatric cancer cell lines identifies multiple opportunities for drug repurposing. Oncotarget 2017 Dec 19;9(4):4758-4772. PMID 29435139.
The cells were obtained from University of North Carolina (UNC), Pediatric Preclinical Testing Program (PPT), and Coriell Institute (CI).
qHTS cell viability assay:
Cells were assayed in growth media at a density of 500-1,000 cells/well. Five microliters of cells were dispensed into 1,536-well, white, solid-bottom, TC-treated plates (Greiner Bio One) using a multidrop dispenser and incubated at 37 degrees C, 5% CO2, under a humidified atmosphere for 5 hours. Twenty-three nanoliters of compounds and controls (neutral control DMSO or positive control bortezomib at final concentration of 2.3 µM) were subsequently transferred by Kalypsys pintool. For primary screens, the MIPE collection was tested at 11-point dilutions (final concentrations range from 0.78 nM to 46 µM) and the NPC collection at 8-point dilutions (final concentrations range from 0.59 nM to 46 µM). Compounds tested in follow-up screens were assayed at 11-point dilutions. Cells were incubated for 48 hours, followed by addition of 3 µL of CellTiter-Glo (Promega). After a 15 min incubation at room temperature, samples were analyzed for luminescence intensity using a ViewLux High-throughput CCD imager equipped with clear filters.
(In general: In qHTS, concentration-response curves come from the screen itself.)
As to `CC(Oc1c(Cl)cccc1Cl)C1=NCCN1` (stereo not given), the Potency entry was “inactive”.
With `CC(C)NCCCC1(C(N)=O)c2ccccc2-c2ccccc21` the entry was “inactive”.
The value for `CC(C)OP(=O)(CP(=O)(OC(C)C)OC(C)C)OC(C)C` was “inactive”; that for `C#CC(C)(CC)OC(=O)c1ccccc1C(=O)O` (stereo not given) was “inactive”; that for `CO[C@@]1(NC(=O)CSC[C@@H](N)C(=O)O)C(=O)N2C(C(=O)O)=C(CSc3nnnn3C)CS[C@@H]21` was “inactive”.
As to `CNC[C@H](O)[C@@H](O)[C@H](O)[C@H](O)CO`, the Potency result is “inactive”.
The value for `COCCc1ccccn1` was “inactive”.
The value for `CSc1ccc(/C=C2/C(C)=C(CC(=O)O)c3cc(F)ccc32)cc1` was “inactive”.
With `CCOC(=O)C(=O)CCc1ccccc1` the entry was “inactive”; with `NCC(=O)O`, “inactive”.
Regarding `CN(C)C(=O)CNC(=O)Cc1ccccc1`, the Potency entry was “inactive”.
For `Cc1cc(O)c2c(O)c3c(O)cccc3cc2c1`, the Potency result is “inactive”.
The value for `CCCCC(O)/C=C(C)/C=C/C=C/C(=O)N1CCCC1=O` (stereo not given) was “inactive”; that for `O=C(O)Cc1ccccc1Oc1ccc(Cl)cc1Cl` was “inactive”.
The value for `CCC(=O)Oc1ccc2c(c1)CC[C@@H]1[C@@H]2CC[C@@]2(C)[C@H]1C[C@@H](OC(=O)CC)[C@@H]2OC(=O)CC` was “inactive”; that for `C=C(C)C(=O)OCC(O)CO` (stereo not given) was “inactive”.
The value for `CC(C)C(=O)Nc1cccc(C(F)(F)F)c1` was “inactive”; that for `CCCCCCCC(=O)[O-].CCCCCCCC(=O)[O-].[Zn+2]` was “inactive”.
Take `CC(C(=O)O)c1ccc(/C=C2\CCCCC2=O)cc1` (stereo not given): the Potency entry was “inactive”.
The value for `CCc1cc2cc(OC)c(OC)cc2c(Cc2ccccc2)n1` was “inactive”; that for `C[N+]1(C)CCC(OC(=O)C(O)(c2ccccc2)C2CCCC2)C1` (stereo not given) was “inactive”; that for `CCCCCCCCCCCC[N+](C)(C)Cc1ccccc1` was 4.37 µM (active).
Consider `C[C@@H](C1=C(CCN(C)C)Cc2ccccc21)c1ccccn1`, for which the Potency entry was “inactive”.
With `COc1ccc2c(c1)c(CC(=O)OC/C=C(\C)CC/C=C(\C)CCC=C(C)C)c(C)n2C(=O)c1ccc(Cl)cc1` the entry was “inactive”; with `CC(=O)OCC(=O)[C@@]1(O)[C@H](OC(C)=O)C[C@H]2[C@@H]3CCC4=CC(=O)C=C[C@]4(C)[C@@]3(F)[C@@H](O)C[C@@]21C`, “inactive”; with `O=C1Nc2ccccc2C1(c1ccc(O)cc1)c1ccc(O)cc1`, “inactive”.
With `O=C(O)Cn1c(=O)n(Cc2ccc(Br)cc2F)c(=O)c2ccc(Cl)cc21` the entry was “inactive”.
With `CCOc1ccc(NS(=O)(=O)c2ccc(N)cc2)nn1` the entry was “inactive”; with `CCOC(=O)[C@H](CCc1ccccc1)N[C@@H](C)C(=O)N(CC(=O)O)C1Cc2ccccc2C1`, “inactive”.
With `COC(=O)c1cc(S(N)(=O)=O)ccc1OC`, the Potency entry was “inactive”.
With `Cc1ccc2c(Cl)cc(Cl)c(O)c2n1` the entry was “inactive”; with `CN1CCN(N)CC1`, “inactive”; with `CC(C(O)c1ccccc1)N(C)CCOC(c1ccccc1)c1ccccc1` (stereo not given), 21.9 µM (active).
The value for `COCCc1ccc(OCC2CO2)cc1` (stereo not given) was “inactive”; that for `C[C@H](CN1CCCC1)C(=O)c1ccc(C(F)(F)F)cc1` was “inactive”.
With `Cc1cc(O)c(C)c(C)c1O` the entry was “inactive”; with `COC(=O)c1cc(Cl)c(NC(C)=O)cc1OC`, “inactive”.
`CN1N=C(C(N)=O)CCC1=O`: the Potency entry is “inactive”.
With `O=C(CCOCCOCCOCCOCCC(=O)Nc1c(I)cc(I)c(C(=O)O)c1I)Nc1c(I)cc(I)c(C(=O)O)c1I` the entry was “inactive”; with `O=C(Oc1ccccc1)c1cccc(C(=O)Oc2ccccc2)c1`, “inactive”.

The values are drawn from PubChem BioAssay (NCATS).
